Test [1] can be described thus: nonspecific voltage dye response without TRPC6 – cell-based, parental HEK293, counter-screen for TRPC6 modulator project, confirmation (AID 488924;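 active = membrane potential signal moves up or down beyond 5 SD from buffer-only wells, on both duplicate plates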). As to conditions: parental HEK293, membrane potential dye fluorescence; at 10 µM.
Test [2] can be described thus: membrane potential response modulators in host HEK293 cells – cell-based, second counter-screen, parental HEK293, membrane potential dye, counter-screen for TRPC6 modulator project, confirmation (AID 488926;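 active = membrane potential signal drops by more than 5 SD from the mean control signal, in both duplicate plates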;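 also: plate controls were acetylcholine ECmax control wells for no effect and buffer only wells for full effect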). As to conditions: parental HEK293, membrane potential dye fluorescence, at 10 µM, after compound, maximal acetylcholine stimulation; active compounds read high. A general note: Counterscreens check selectivity or assay interference.

In test [3] the test system is Transient receptor potential cation channel subfamily C member 4 (mouse). The test is described as follows: off-target membrane potential effects via mouse TRPC4 – cell-based, HEK293 TRPC4/mu-opioid, membrane potential dye, selectivity assay for TRPC6 modulator project, confirmation (AID 488927;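 active = membrane potential signal moved up or down beyond 5 SD of buffer control wells, in both duplicate plates, actives on both sides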). As to conditions: membrane potential fluorescence, at 10 µM.
Test [4] relates to TRPC4 (transient receptor potential cation channel C4), mouse. The test is described as follows: DAMGO-evoked mouse TRPC4 response blockade – cell-based, second screen, HEK293 TRPC4/mu-opioid, membrane potential dye, selectivity assay for TRPC6 modulator project, confirmation (AID 488928;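 active = drop in membrane potential signal beyond 5 SD of the control wells in both duplicate plates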;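 also: TRPC4 counter screen for TRPC6 hits run under conditions tuned for TRPC6 not TRPC4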). As to conditions: membrane potential dye fluorescence, at 10 µM, stimulated with maximal-effect DAMGO; active compounds read high.

The target of test [5] is Short transient receptor potential channel 6 (Mus musculus) (UniProt Q61143). The experiment in a line: blockers of TRPC6 cation channel activity – HEK293 cells, membrane potential dye, duplicate, confirmation (AID 488960;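 active = fluorescence ratio falls more than 5 SD below the full-stimulation control mean, in both duplicate runs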;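 also: integrated fluorescence ratio of peak minus minimum over baseline after agonist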). As to conditions: ACh-evoked depolarization, at 10 µM; active compounds read high.
Test [6] has the same target. The test is described as follows: mouse TRPC6 channel activators, confirmation, HEK293 cells, membrane potential dye, duplicate (AID 488961;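 active = ratio signal rise beyond 5 SD above unstimulated control wells' mean, seen in both duplicate runs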). As to conditions: HEK293-TRPC6 membrane potential dye fluorescence, FDSS; at 10 µM.
The test system of test [7] is TRPC4 beta (transient receptor potential cation channel C4), mouse. The test is described as follows: TRPC4 cation channel opening, retest – cell-based, Fluo4 calcium, HEK293 TRPC4beta/mu-opioid, duplicates, 10 µM, confirmation (AID 2426).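 Also: percent rise of integrated ratio over buffer wells lacking compound which define 0%.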 As to conditions: Fluo4 calcium fluorescence, at 10 µM; active compounds read high.
Test [8] deals with transient receptor potential cation channel C4 beta (TRPC4), mouse. The test is described as follows: TRPC4 cation channel opening, second retest – cell-based, second round, Fluo4, HEK293 TRPC4beta/mu-opioid, 1 µM, confirmation (AID 2461;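 active = primary screen active and over 50% activation in each of two duplicate runs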;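 also: 0% = wells without test compound as baseline of integrated fluorescence ratio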). As to conditions: Fluo4 calcium fluorescence, at 1 µM; active compounds read high.
For test [9], the system named is TRPC4 (transient receptor potential cation channel C4 beta), mouse. The experiment in a line: potentiation of DAMGO EC20 TRPC4 response – cell-based, second round, Fluo-4, HEK293 TRPC4beta/mu-opioid, 1 µM, confirmation (AID 2554;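 active = primary screen hit whose fluorescence ratio, in both repeats, exceeds the weak agonist control mean by 3 SD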). As to conditions: DAMGO EC20, Fluo-4 calcium flux, at 1 µM; active compounds read high. Background: Calcium flux is commonly read through the fluorescence of an indicator in the cells.

Test [10] deals with TRPC4 beta (transient receptor potential cation channel C4), mouse. The experiment in a line: potentiation of DAMGO EC20 TRPC4 response – cell-based, Fluo-4, HEK293 TRPC4beta/mu-opioid, confirmation (AID 2555;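 active = primary screen hit whose calcium fluorescence ratio, in both repeats, exceeds the weak agonist control mean by 3 SD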). As to conditions: DAMGO EC20, Fluo-4 calcium flux, at 10 µM; active compounds read high.
In test [11] the target is Short transient receptor potential channel 4 (Mus musculus) (UniProt Q9QUQ5). The test is described as follows: blockers of DAMGO-evoked TRPC4 calcium flux – cell-based, Fluo4, HEK293 TRPC4beta/mu-opioid, confirmation (AID 2636;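 active = calcium signal cut by more than 3 SD below the full-agonist control yet still positive, in both repeats and the earlier primary screen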). As to conditions: at 10 µM; active compounds read high.
Test [12] has the same target. The test is described as follows: blockers of DAMGO-evoked TRPC4 calcium flux – cell-based, second round, Fluo4, HEK293 TRPC4beta/mu-opioid, 1 µM, confirmation (AID 2637;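 active = calcium signal ratio cut to more than 3 SD under the fully stimulated control mean yet still positive, in both repeats and the primary screen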). As to conditions: at 1 µM; active compounds read high.
Test [13] shares this target. The experiment in a line: potentiation of DAMGO-evoked TRPC4 calcium signal – cell-based, HEK293 TRPC4/mu-opioid, Fluo-4 calcium, EC20 DAMGO, dose response (AID 434941;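 active = earlier screen potentiator hit that boosts the TRPC4 ion channel at some dose, with a dose response; inactive = no potentiation, no dose response, or not a prior hit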;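 also: calcium entry triggered by an EC20 dose of DAMGO at the co-expressed mu-opioid receptor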).
For test [14] the target is unchanged. The experiment in a line: block of DAMGO-driven TRPC4 calcium entry – cell-based, HEK293 TRPC4/mu-opioid, Fluo-4 calcium, dose response (AID 434942;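 active = primary screen inhibitor hit that blocks the TRPC4 channel at some tested dose, yielding a dose curve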).
For test [15], the target named is Short transient receptor potential channel 6 (Mus musculus) (UniProt Q61143). The test is described as follows: TRPC6 blockade by TRPC4 inhibitor hits – cell-based, HEK293, membrane potential dye, duplicate, selectivity assay for TRPC4 inhibitor project, confirmation (AID 434948;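 active = active in primary screen and both duplicates, each dropping signal beyond three positive-control SD with fluorescence still positive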). As to conditions: HEK293 TRPC6, membrane potential dye fluorescence, at 10 µM; inhibition: active compounds read high, stimulated with maximal-effect acetylcholine unless noted; outcome: stimulated with maximal-effect acetylcholine unless noted.

Test [16] has the same target. The test is described as follows: TRPC6 opening by TRPC4 activator hits – cell-based, HEK293, membrane potential dye, duplicate, selectivity assay for TRPC4 activator project, confirmation (AID 434950;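 active = membrane potential signal rise above negative control mean plus 3 SD in both duplicates, also active in the earlier TRPC4 screen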;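 as to activation: 0% = buffer only wells and 100% = acetylcholine maximal-effect wells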). As to conditions: HEK293 TRPC6, membrane potential fluorescence, at 10 µM; activation: active compounds read high; outcome: activation.
The target is the same in test [17]. The experiment in a line: positive modulators of mouse TRPC6 channel – HEK293 cells, membrane potential dye, duplicate, selectivity assay for TRPC4 potentiator project, confirmation (AID 434952;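 active = compound raising the membrane signal above positive-control mean plus 3 SD in both repeats, and a primary screen hit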). As to conditions: HEK293 TRPC6, membrane potential dye fluorescence, at 10 µM; maximal acetylcholine added after compound unless noted.
Test [18] addresses Short transient receptor potential channel 4 (Mus musculus) (UniProt Q9QUQ5). The experiment in a line: calcium flux activators in TRPC4/5HT1a cells, counter-screen for TRPC4 activator project, cell-based, second counter screen, HEK293 TRPC4/5HT1a, Fluo-4 (AID 434977;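 active = calcium signal rise above buffer-control mean plus 5 SD in both duplicates, and also a hit in the primary screen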;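 also: plate controls were assay buffer for no effect and maximal serotonin response for full effect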). As to conditions: Fluo-4 calcium flux, at 10 µM; active compounds read high.
A short description of test [19]: serotonin-gated TRPC4 signal block – cell-based, second counter screen, HEK293 TRPC4/5HT1a, Fluo-4, counter-screen for TRPC4 inhibitor project, confirmation (AID 434978;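 active = primary screen active whose calcium signal fell more than 3 SD beyond the full-serotonin control mean in both duplicate plates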;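 also: serotonin given first at submaximal then at maximal dose after compound preincubation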). As to conditions: Fluo-4 calcium flux, at 10 µM; inhibition: active compounds read high, serotonin added to trigger calcium flux unless noted; outcome: serotonin added to trigger calcium flux unless noted.

The test system of test [20] is TRPC4 (mouse), co-expressed with 5HT1a in HEK293. The experiment in a line: enhancement of serotonin-evoked TRPC4 response – cell-based, second counter screen, HEK293 TRPC4/5HT1a, Fluo-4, counter-screen for TRPC4 potentiator project, confirmation (AID 434979;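 active = signal rise over 3 SD above mean of control wells given weak agonist, in both repeats and first screen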). As to conditions: Fluo-4 calcium flux, at 10 µM; outcome: serotonin added at its EC20 dose unless noted; potentiation: active compounds read high, serotonin added at its EC20 dose unless noted.

Test [21] is described as follows: nonspecific calcium rise without TRPC4 – cell-based, HEK293 mu-opioid receptor line, counter-screen for TRPC4 activator project, confirmation (AID 449723;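 active = hit in primary screen, with calcium signal over 5 SD above buffer well mean in both duplicates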;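 also: counter screen cells carry the mu-opioid receptor alone and lack TRPC4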). As to conditions: HEK293 mu-opioid cells, Fluo-4 calcium fluorescence, at 10 µM; active compounds read high.
A short description of test [22]: nonspecific potentiation of DAMGO calcium response – cell-based, HEK293 mu-opioid receptor line, counter-screen for TRPC4 allosteric potentiator project, confirmation (AID 449724;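 active = calcium signal rise more than 3 SD above the low-dose agonist control mean, in both duplicate plates and the primary screen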;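 also: HEK293 cells carrying mu-opioid receptor only with no TRPC4 channel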). As to conditions: HEK293 mu-opioid receptor cells, Fluo-4 calcium flux, at 10 µM; compound added before EC20 DAMGO stimulus unless noted.

Molecules are shown by their SMILES. For part of these data: Potency and affinity values are given separately. Some of the results follow. Activity calls are given as the source filed them.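 The calls were made as follows, unless noted: active = fluorescence ratio normalized to control raised more than 50% in primary screen plus both repeat runs; inactive = the rest.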

Drawing on PubChem BioAssay, this text covers outcome, inhibition and activation for 4 molecules.

In general, inhibition refers to the drop in the measured response relative to a control, in per cent.

Chain of Short transient receptor potential channel 4 (Mus musculus) (Q9QUQ5 whole entry, looked up): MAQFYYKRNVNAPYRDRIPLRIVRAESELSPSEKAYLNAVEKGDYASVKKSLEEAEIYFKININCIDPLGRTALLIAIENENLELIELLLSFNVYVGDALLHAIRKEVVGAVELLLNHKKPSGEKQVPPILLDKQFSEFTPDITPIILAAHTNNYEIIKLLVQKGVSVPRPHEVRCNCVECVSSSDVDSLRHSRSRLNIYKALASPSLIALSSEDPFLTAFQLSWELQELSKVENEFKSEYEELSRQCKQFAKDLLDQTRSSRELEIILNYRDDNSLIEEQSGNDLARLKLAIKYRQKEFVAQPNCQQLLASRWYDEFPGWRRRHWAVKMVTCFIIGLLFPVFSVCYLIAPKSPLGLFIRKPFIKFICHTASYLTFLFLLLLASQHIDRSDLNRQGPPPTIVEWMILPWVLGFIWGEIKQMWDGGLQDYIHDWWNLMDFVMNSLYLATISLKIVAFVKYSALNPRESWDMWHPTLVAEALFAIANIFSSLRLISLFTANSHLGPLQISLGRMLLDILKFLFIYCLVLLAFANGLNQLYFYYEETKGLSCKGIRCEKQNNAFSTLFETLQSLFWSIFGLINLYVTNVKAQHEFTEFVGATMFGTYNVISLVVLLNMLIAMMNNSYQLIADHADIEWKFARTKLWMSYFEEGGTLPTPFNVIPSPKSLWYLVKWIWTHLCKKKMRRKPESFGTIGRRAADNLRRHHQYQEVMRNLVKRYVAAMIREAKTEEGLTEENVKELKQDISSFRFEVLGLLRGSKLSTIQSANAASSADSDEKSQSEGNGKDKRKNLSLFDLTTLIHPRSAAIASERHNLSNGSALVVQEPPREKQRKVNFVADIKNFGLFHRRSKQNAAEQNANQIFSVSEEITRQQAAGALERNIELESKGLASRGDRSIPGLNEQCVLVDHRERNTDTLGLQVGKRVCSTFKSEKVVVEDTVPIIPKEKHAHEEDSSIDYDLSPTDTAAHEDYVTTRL
Chain of Short transient receptor potential channel 6 (Mus musculus) (Q61143 whole entry, looked up): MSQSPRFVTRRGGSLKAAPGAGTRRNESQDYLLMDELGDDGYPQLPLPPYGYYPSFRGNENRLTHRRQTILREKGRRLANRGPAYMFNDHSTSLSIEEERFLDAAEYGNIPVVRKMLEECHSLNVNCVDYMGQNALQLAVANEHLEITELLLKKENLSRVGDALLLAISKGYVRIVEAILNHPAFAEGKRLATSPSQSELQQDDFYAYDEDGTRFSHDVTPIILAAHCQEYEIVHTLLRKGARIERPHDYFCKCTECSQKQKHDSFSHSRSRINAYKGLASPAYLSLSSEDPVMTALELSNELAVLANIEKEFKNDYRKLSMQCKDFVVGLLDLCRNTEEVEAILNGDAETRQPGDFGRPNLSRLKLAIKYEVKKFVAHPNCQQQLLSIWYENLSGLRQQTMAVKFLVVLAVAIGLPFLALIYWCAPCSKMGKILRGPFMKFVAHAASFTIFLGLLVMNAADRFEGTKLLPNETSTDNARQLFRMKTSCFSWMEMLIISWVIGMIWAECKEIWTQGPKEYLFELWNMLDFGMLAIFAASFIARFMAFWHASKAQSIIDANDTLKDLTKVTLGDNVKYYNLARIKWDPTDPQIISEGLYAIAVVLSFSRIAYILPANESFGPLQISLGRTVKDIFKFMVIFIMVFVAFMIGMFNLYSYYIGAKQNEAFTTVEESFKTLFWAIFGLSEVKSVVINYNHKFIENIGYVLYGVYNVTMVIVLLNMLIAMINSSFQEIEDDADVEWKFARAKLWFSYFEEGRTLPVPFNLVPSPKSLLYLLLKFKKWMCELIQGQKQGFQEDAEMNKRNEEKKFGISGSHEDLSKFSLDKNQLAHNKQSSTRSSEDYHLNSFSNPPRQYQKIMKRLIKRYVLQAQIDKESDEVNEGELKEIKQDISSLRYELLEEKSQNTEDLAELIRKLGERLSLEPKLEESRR

In the case of `CC1=CC(=Cc2sc3ccccc3[n+]2C)C=C(C)O1`, the outcome in test [1], in test [3], in test [4] and in [6] was inactive. In addition, the figures for the inhibition in [2] and in test [5] were 131% (active) and 73% (active), respectively.

Regarding `c1ccc2sc(N3CCNCC3)nc2c1`, the activation in test [7] is 97% (active); in [8] it was 78% (active); in [16], 29.5% (active); in test [18], 51.8% (active). The result in [9], in test [10], in test [11], in test [12], in test [13] and in [14] was inactive. Also, the result in [15], in [17], in [19], in [20], in [21] and in test [22] was inactive.

Take `O=[N+]([O-])c1ccc(N2CCNCC2)cc1NC1CC1`: the activation was 64% (active) in test [7], 67% (active) in test [8] and 26.6% (active) in test [18]. The result in [9], in test [10], in test [11], in test [12], in test [13] and in test [14] was inactive. For the same molecule, the call in test [15], in test [16], in test [17], in [19], in test [20] and in test [21] was inactive. Moreover, the outcome in test [22] was inactive.

Take `COc1ccc(C2NCCc3[nH]cnc32)cc1` (centres undefined): the activation in test [7] was 220% (active); in test [8] it was 68% (active); in [18] it was 49.5% (active). Also, the outcome in test [9], in test [10], in [11], in test [12], in test [13] and in test [14] was inactive. The molecule was called inactive in test [15], in test [16], in [17], in test [19], in test [20] and in [21]. Moreover, the outcome in test [22] was inactive.
